Assay results from article PMC11006913.

target: T1, PAX4 (Homo sapiens, UniProt O43316 9-242, R227W); experiment: PBM; 200 nM protein, PBS; conditions: dsDNA, one strand shown
T1 sequence: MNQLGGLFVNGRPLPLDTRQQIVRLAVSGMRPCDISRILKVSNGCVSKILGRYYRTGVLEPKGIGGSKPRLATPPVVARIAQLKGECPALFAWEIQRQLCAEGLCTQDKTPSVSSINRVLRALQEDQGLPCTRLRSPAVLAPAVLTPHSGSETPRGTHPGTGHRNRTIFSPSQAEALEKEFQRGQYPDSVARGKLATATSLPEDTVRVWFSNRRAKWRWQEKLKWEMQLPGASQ

| Sequence | binding signal |
| --- | --- |
| ACGGCTGG | 9.39 upbm affinity estimate (log intensity, higher = more binding, comparable within an allelic series) |
| ACCCGGGC | 9.37 upbm affinity estimate (log intensity, higher = more binding, comparable within an allelic series) |
| CGGGCTCC | 9.04 upbm affinity estimate (log intensity, higher = more binding, comparable within an allelic series) |

target: HOXA2 (Homo sapiens, UniProt O43364 129-215, Y150S); experiment: PBM; 200 nM protein, PBS; conditions: dsDNA, one strand shown
Sequence (O43364 129-215 Y150S): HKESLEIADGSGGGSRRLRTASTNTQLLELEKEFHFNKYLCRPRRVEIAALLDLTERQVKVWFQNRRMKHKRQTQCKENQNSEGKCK

| Sequence | binding signal |
| --- | --- |
| CTAATTGC | 10.7 upbm affinity estimate (log intensity, higher = more binding, comparable within an allelic series) |
| CGGGCTCC | 10.2 upbm affinity estimate (log intensity, higher = more binding, comparable within an allelic series) |
| CCAGGCCG | 10.3 upbm affinity estimate (log intensity, higher = more binding, comparable within an allelic series) |
| GCACTTAA | 10.8 upbm affinity estimate (log intensity, higher = more binding, comparable within an allelic series) |

target: NKX3-2 (Homo sapiens, UniProt P78367 192-278, P234S); experiment: PBM; 200 nM protein, PBS; conditions: dsDNA, one strand shown
Sequence (P78367 192-278 P234S): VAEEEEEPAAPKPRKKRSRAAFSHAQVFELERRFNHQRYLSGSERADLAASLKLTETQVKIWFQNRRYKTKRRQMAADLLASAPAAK

| Sequence | binding signal |
| --- | --- |
| AAGTGGAG | 12.7 upbm affinity estimate (log intensity, higher = more binding, comparable within an allelic series) |
| CACTTAGA | 12.6 upbm affinity estimate (log intensity, higher = more binding, comparable within an allelic series) |
| CACTTTAA | 12.5 upbm affinity estimate (log intensity, higher = more binding, comparable within an allelic series) |
| CACTTAAC | 12.9 upbm affinity estimate (log intensity, higher = more binding, comparable within an allelic series) |
| GTACTTAA | 12.7 upbm affinity estimate (log intensity, higher = more binding, comparable within an allelic series) |
| ACCACTTA | 13.3 upbm affinity estimate (log intensity, higher = more binding, comparable within an allelic series) |
| CACTTATA | 12.7 upbm affinity estimate (log intensity, higher = more binding, comparable within an allelic series) |
| CCGGAGCC | 10.4 upbm affinity estimate (log intensity, higher = more binding, comparable within an allelic series) |
| ACACTTAT | 12.5 upbm affinity estimate (log intensity, higher = more binding, comparable within an allelic series) |
| CCACTTTA | 13 upbm affinity estimate (log intensity, higher = more binding, comparable within an allelic series) |
| ATAAGTAC | 12.5 upbm affinity estimate (log intensity, higher = more binding, comparable within an allelic series) |
| AAGTACCT | 12.6 upbm affinity estimate (log intensity, higher = more binding, comparable within an allelic series) |
| AAGCACTT | 12.5 upbm affinity estimate (log intensity, higher = more binding, comparable within an allelic series) |
| GCACTTAA | 12.9 upbm affinity estimate (log intensity, higher = more binding, comparable within an allelic series) |
| GCCACTTA | 13.3 upbm affinity estimate (log intensity, higher = more binding, comparable within an allelic series) |

target: CRX (Homo sapiens, UniProt O43186 26-111, R41L); experiment: PBM; 200 nM protein, PBS; conditions: dsDNA, one strand shown
Sequence (O43186 26-111 R41L): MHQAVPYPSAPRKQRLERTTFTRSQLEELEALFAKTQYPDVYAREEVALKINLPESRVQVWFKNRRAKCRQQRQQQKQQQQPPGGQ

| Sequence | binding signal |
| --- | --- |
| CGGTCCAA | 8.25 upbm affinity estimate (log intensity, higher = more binding, comparable within an allelic series) |
| CGGACCCG | 8.36 upbm affinity estimate (log intensity, higher = more binding, comparable within an allelic series) |
| CCGGCGCG | 8.36 upbm affinity estimate (log intensity, higher = more binding, comparable within an allelic series) |
| CGAACGCC | 8.11 upbm affinity estimate (log intensity, higher = more binding, comparable within an allelic series) |
| ATTACGTA | 10.2 upbm affinity estimate (log intensity, higher = more binding, comparable within an allelic series) |

target: ALX1 (Homo sapiens, UniProt Q15699 118-204); experiment: PBM; 200 nM protein, PBS; conditions: dsDNA, one strand shown
Sequence (Q15699 118-204): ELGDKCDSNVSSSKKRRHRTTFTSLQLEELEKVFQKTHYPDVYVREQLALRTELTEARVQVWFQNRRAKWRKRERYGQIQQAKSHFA

| Sequence | binding signal |
| --- | --- |
| AATTAGCT | 12.1 upbm affinity estimate (log intensity, higher = more binding, comparable within an allelic series) |
| CTTAAGTA | 9.39 upbm affinity estimate (log intensity, higher = more binding, comparable within an allelic series) |
| CTAATTGC | 12.2 upbm affinity estimate (log intensity, higher = more binding, comparable within an allelic series) |
| CCGGCGCG | 6.04 upbm affinity estimate (log intensity, higher = more binding, comparable within an allelic series) |
| CGAACGCC | 6.54 upbm affinity estimate (log intensity, higher = more binding, comparable within an allelic series) |
| CCACTTTA | 8.77 upbm affinity estimate (log intensity, higher = more binding, comparable within an allelic series) |

target: HOXA4 (Homo sapiens, UniProt Q00056 201-287, W262F); experiment: PBM; 200 nM protein, PBS; conditions: dsDNA, one strand shown
Sequence (Q00056 201-287 W262F): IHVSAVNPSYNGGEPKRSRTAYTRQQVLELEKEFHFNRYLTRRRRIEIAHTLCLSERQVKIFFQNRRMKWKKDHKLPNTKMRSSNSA

| Sequence | binding signal |
| --- | --- |
| AATTAGCT | 11.5 upbm affinity estimate (log intensity, higher = more binding, comparable within an allelic series) |
| CTAATTGC | 11.4 upbm affinity estimate (log intensity, higher = more binding, comparable within an allelic series) |
| CCGGAGCC | 9.84 upbm affinity estimate (log intensity, higher = more binding, comparable within an allelic series) |
| CGGGCTCC | 9.68 upbm affinity estimate (log intensity, higher = more binding, comparable within an allelic series) |

target: ALX3 (Homo sapiens, UniProt O95076 139-225, N203S); experiment: PBM; 200 nM protein, PBS; conditions: dsDNA, one strand shown
Sequence (O95076 139-225 N203S): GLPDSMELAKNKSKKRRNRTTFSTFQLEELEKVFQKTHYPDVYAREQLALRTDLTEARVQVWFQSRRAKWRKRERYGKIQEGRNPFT

| Sequence | binding signal |
| --- | --- |
| AATTAGCT | 8.56 upbm affinity estimate (log intensity, higher = more binding, comparable within an allelic series) |
| CTAATTGC | 8.29 upbm affinity estimate (log intensity, higher = more binding, comparable within an allelic series) |
| CGGGCTCC | 7.54 upbm affinity estimate (log intensity, higher = more binding, comparable within an allelic series) |

target: PRRX1 (Homo sapiens, UniProt P54821 80-166); experiment: PBM; 200 nM protein, PBS; conditions: dsDNA, one strand shown
Sequence (P54821 80-166): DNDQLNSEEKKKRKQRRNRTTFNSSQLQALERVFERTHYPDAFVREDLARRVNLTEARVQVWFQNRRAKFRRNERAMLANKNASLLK

| Sequence | binding signal |
| --- | --- |
| CACGCGTG | 9.41 upbm affinity estimate (log intensity, higher = more binding, comparable within an allelic series) |
| ACGCGCAG | 9.2 upbm affinity estimate (log intensity, higher = more binding, comparable within an allelic series) |
| CGGGCTCC | 8.33 upbm affinity estimate (log intensity, higher = more binding, comparable within an allelic series) |
